“And” between values parts separate entries of the source, which are not always exact repeats. Equal entries are not always repeated. Screen size: about 5,500 compounds; about 2,000 (36%) were called active. About 18% were inconclusive and are not listed. The list shows a part of the results. A number with no mark means an inactive call. Rule as the data show it: active = normalized growth mostly below about 0.91 (no sharp cut-off); inconclusive = no clear call, values can overlap the other calls; inactive = mostly above about 0.92.
Test: chemical genetic growth profiling, strain panel (AID 1159580);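 also: tested at 20 µM; growth read once vehicle control cultures reached saturation at 30 °C; 1 = growth at the plate median or of vehicle wells; lower values mean less growth of the strain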
Conditions: S. cerevisiae deletion strains, growth OD

Which results are given for `C=C1c2c(Cl)ccc(O)c2C(O)=C2C(=O)[C@]3(O)C(O)=C(C(N)=O)C(=O)[C@@H](N(C)C)[C@@H]3[C@@H](O)[C@H]12`?
normalized growth (locus YAL013W, strain DEP1, hits give low values): 0.972; normalized growth (locus YAL021C, strain ccr4, hits give low values): 0.964; normalized growth (locus YAL026C, strain drs2, hits give low values): 0.934; normalized growth (locus YAL030W, strain snc1, hits give low values): 0.981; normalized growth (locus YBL061C, strain skt5, hits give low values): 0.976; normalized growth (locus YBR009C, strain hhf1, hits give low values): 0.958; normalized growth (locus YBR021W, strain FUR4, hits give low values): 0.914; normalized growth (locus YBR023C, strain chs3, hits give low values): 0.966; normalized growth (locus YBR171W, strain sec66, hits give low values): 0.999; normalized growth (locus YBR229C, strain ROT2, hits give low values): 0.977; normalized growth (locus YBR231C, strain swc5, hits give low values): 0.978; normalized growth (locus YBR279W, strain paf1, hits give low values): 0.956; normalized growth (locus YCL011C, strain gbp2, hits give low values): 0.935; normalized growth (locus YCL016C, strain dcc1, hits give low values): 0.936; normalized growth (locus YCL029C, strain bik1, hits give low values): 0.948; normalized growth (locus YCL061C, strain MRC1, hits give low values): 0.954; normalized growth (locus YCL069W, strain vba3, hits give low values): 0.977; normalized growth (locus YCR088W, strain abp1, hits give low values): 0.981; normalized growth (locus YDL005C, strain med2, hits give low values): 0.99; normalized growth (locus YDL035C, strain GPR1, hits give low values): 0.954; normalized growth (locus YDL040C, strain nat1, hits give low values): 0.993; normalized growth (locus YDL074C, strain BRE1, hits give low values): 0.946; normalized growth (locus YDL101C, strain DUN1, hits give low values): 0.965; normalized growth (locus YDL134C, strain PPH21, hits give low values): 0.909; normalized growth (locus YDL185W, strain tfp1, hits give low values): 0.961; normalized growth (locus YDL192W, strain arf1, hits give low values): 0.95; normalized growth (locus YDR001C, strain nth1, hits give low values): 0.973; normalized growth (locus YDR069C, strain doa4, hits give low values): 0.965; normalized growth (locus YDR101C, strain arx1, hits give low values): 0.961; normalized growth (locus YDR137W, strain rgp1, hits give low values): 0.977; normalized growth (locus YDR150W, strain NUM1, hits give low values): 0.98; normalized growth (locus YDR159W, strain sac3, hits give low values): 0.966; normalized growth (locus YDR162C, strain NBP2, hits give low values): 0.945; normalized growth (locus YDR195W, strain ref2): 1.01; normalized growth (locus YDR297W, strain sur2, hits give low values): 0.981; normalized growth (locus YDR318W, strain mcm21, hits give low values): 0.947; normalized growth (locus YDR334W, strain swr1, hits give low values): 0.949; normalized growth (locus YDR335W, strain msn5, hits give low values): 0.967; normalized growth (locus YDR388W, hits give low values): 0.986; normalized growth (locus YDR392W, strain spt3, hits give low values): 0.849; normalized growth (locus YDR502C, strain sam2, hits give low values): 0.98; normalized growth (locus YEL003W, strain gim4, hits give low values): 0.967; normalized growth (locus YEL037C, strain rad23, hits give low values): 0.962; normalized growth (locus YEL061C, strain CIN8 (second series), hits give low values): 0.974; normalized growth (locus YEL061C, strain CIN8, hits give low values): 0.976; normalized growth (locus YER015W, strain faa2, hits give low values): 0.912 (active); normalized growth (locus YER016W, strain bim1, hits give low values): 0.964; normalized growth (locus YER110C, hits give low values): 0.989; normalized growth (locus YER111C, strain swi4, hits give low values): 0.949; normalized growth (locus YER155C, strain BEM2 (second series), hits give low values): 0.947; normalized growth (locus YER155C, strain BEM2, hits give low values): 0.992; normalized growth (locus YER167W, strain BCK2, hits give low values): 0.962; normalized growth (locus YFR010W, strain ubp6, hits give low values): 0.958; normalized growth (locus YGL078C, strain dbp3, hits give low values): 0.964; normalized growth (locus YGL086W, strain mad1, hits give low values): 0.964; normalized growth (locus YGL167C, strain pmr1, hits give low values): 0.971; normalized growth (locus YGL173C, strain kem1, hits give low values): 0.983; normalized growth (locus YGL227W, strain vid30, hits give low values): 0.997; normalized growth (locus YGL240W, strain doc1, hits give low values): 1.01; normalized growth (locus YGL248W, strain PDE1, hits give low values): 0.916; normalized growth (locus YGL253W, strain hxk2, hits give low values): 0.968; normalized growth (locus YGR078C, strain PAC10, hits give low values): 0.882; normalized growth (locus YGR135W, strain pre9, hits give low values): 0.94; normalized growth (locus YGR229C, strain SMI1, hits give low values): 0.957; normalized growth (locus YGR252W, strain gcn5, hits give low values): 0.967; normalized growth (locus YHR013C, strain ard1, hits give low values): 0.975; normalized growth (locus YHR027C, strain rpn1, hits give low values): 0.962; normalized growth (locus YHR030C, strain SLT2, hits give low values): 0.969 and 0.993; normalized growth (locus YHR079C, strain IRE1 (second series), hits give low values): 0.961; normalized growth (locus YHR079C, strain IRE1, hits give low values): 0.985; normalized growth (locus YHR094C, strain hxt1, hits give low values): 0.974; normalized growth (locus YHR129C, strain ARP1, hits give low values): 0.958; normalized growth (locus YHR142W, strain chs7, hits give low values): 0.981; normalized growth (locus YHR200W, strain rpn10, hits give low values): 0.952; normalized growth (locus YIL066C, strain RNR3, hits give low values): 0.915; normalized growth (locus YIL073C, strain SPO22, hits give low values): 0.952; normalized growth (locus YIL125W, strain kgd1, hits give low values): 0.98; normalized growth (locus YIR030C, strain dcg1, hits give low values): 0.98; normalized growth (locus YJL092W, strain hpr5, hits give low values): 0.966; normalized growth (locus YJL095W, strain BCK1 (second series), hits give low values): 0.976; normalized growth (locus YJL095W, strain BCK1, hits give low values): 0.898 and 0.992; normalized growth (locus YJL115W, strain asf1, hits give low values): 0.979; normalized growth (locus YJL129C, strain trk1, hits give low values): 1.01; normalized growth (locus YJL134W, strain LCB3, hits give low values): 0.98; normalized growth (locus YJL154C, strain vps35, hits give low values): 0.985; normalized growth (locus YJL164C, strain tpk1, hits give low values): 0.928; normalized growth (locus YJL166W, strain qcr8, hits give low values): 0.976; normalized growth (locus YJL168C, strain set2, hits give low values): 0.974; normalized growth (locus YJL187C, strain SWE1 (second series), hits give low values): 0.885; normalized growth (locus YJR043C, strain POL32, hits give low values): 0.879; normalized growth (locus YJR066W, strain TOR1, hits give low values): 0.951
